Test results reported in PubChem BioAssay (NCI).
About 79,000 compounds went through this panel and 15% of them were active in at least one assay; those are over-represented in the sample as a whole. Values without a mark were called inactive. Active and inactive are the calls of the source. Cut-off read from the data, not from the text of the source: active = growth inhibition above about 70%; inactive = the rest.

Columns and labels:
[1] = NCI Yeast Anticancer Drug Screen. Data for the rad50 strain (AID 155);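 note: 0% = growth of vehicle-only cultures of the same strain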; conditions: S. cerevisiae rad50 strain growth inhibition, active compounds read high
Procedure, shortened: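 Yeast carrying a defined DNA repair defect were exposed to test compounds, and growth was compared with vehicle-treated controls to give percent inhibition.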

[2] = NCI Yeast Anticancer Drug Screen. Data for the mec2-1 strain (AID 157); conditions: S. cerevisiae mec2-1 strain, active compounds read high
Procedure, shortened: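 Vehicle-treated cultures served as reference for growth inhibition of compound-exposed mec2-1 yeast.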

[3] = NCI Yeast Anticancer Drug Screen. Data for the sgs1 mgt1 strain (AID 161);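 note: 0% = growth of cultures given vehicle only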; conditions: S. cerevisiae sgs1 mgt1 strain, active compounds read high
Procedure, shortened: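 Test agents were incubated with a DNA-repair-mutant yeast strain. Growth was then read and compared against vehicle-treated controls.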

[4] = NCI Yeast Anticancer Drug Screen. Data for the cln2 rad14 strain (AID 165);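 note: 0% = growth equal to vehicle treated cultures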; conditions: S. cerevisiae cln2 rad14 strain, active compounds read high
Procedure, shortened: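 Each compound was tested on cln2 rad14 yeast. Inhibition of growth was calculated against vehicle-exposed controls.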

[5] = NCI Yeast Anticancer Drug Screen. Data for the bub3 strain (AID 167); conditions: S. cerevisiae bub3 mutant strain, active compounds read high
Procedure, shortened: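 Compounds were applied to a genetically altered yeast strain carrying a cell-cycle control defect. Growth inhibition was scored against vehicle-treated controls.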

[6] = NCI Yeast Anticancer Drug Screen. Data for the mlh1 rad18 strain (AID 175); conditions: S. cerevisiae mlh1 rad18 strain growth inhibition, active compounds read high
Procedure, shortened: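 Vehicle-treated cultures served as the reference for growth inhibition in a yeast strain carrying DNA damage repair alterations exposed to each compound.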

[7] = at 5.0 µM (retest, dose inferred, filed as 0.5)
[8] = at 50.0 µM (retest, dose inferred, filed as 5.0)

Structure (SMILES) | growth inhibition [1, 7] | growth inhibition [1, 8] | growth inhibition ([1]; at 50.0 µM) | growth inhibition [2, 7] | growth inhibition [2, 8] | growth inhibition ([2]; at 50.0 µM) | growth inhibition [3, 7] | growth inhibition [3, 8] | growth inhibition ([3]; at 50.0 µM) | growth inhibition [4, 7] | growth inhibition [4, 8] | growth inhibition ([4]; at 50.0 µM) | growth inhibition [5, 7] | growth inhibition [5, 8] | growth inhibition ([5]; at 50.0 µM) | growth inhibition [6, 7] | growth inhibition [6, 8] | growth inhibition ([6]; at 50.0 µM)
O=C(Cc1ccccc1)c1ccccc1C(=O)NNc1ccccc1 | 7% | 18% | 49% | -5% | 6% | -6.4% | -4% | -2% | -8% | 4% | 61% | -51.9% | 43% | 96% (active) | 26.2% | 5% | 22% | -0.75%
C1=Nc2ccccc2/C1=C/c1ccccc1 | 10% | 22% | 72.9% (active) | -9% | 20% | 48.8% | -13% | 19% | 49.7% | 27% | 26% | 40% | 9% | 38% | 64.4% | 2% | 50% | 52.1%
c1c2c(cc(-n3nnc4c3CCCCCC4)c1-n1nnc3c1CCCCCC3)CCCCCC2 | 30% | 30% | 89.4% (active) | 26% | 26% | 90.5% (active) | 23% | 23% | 89.5% (active) | 17% | 17% | 91.1% (active) | 7% | 7% | 90.4% (active) | 27% | 27% | 87.3% (active)
CCOC(=O)C(NS(=O)(=O)c1ccccc1)(C(F)(F)F)P(=O)(OCC(C)C)OCC(C)C (configuration not stated) | 4% | -2% | 98.5% (active) | 8% | -2% | 96.1% (active) | -7% | -3% | 96.2% (active) | 2% | 13% | 97.3% (active) | 4% | 0% | 96.2% (active) | 0% | 17% | 98% (active)
N#CC(=C1C=CC(=NOC(=O)Nc2ccccc2)C=C1)c1ccccc1 | 18% | 98% (active) | 99% (active) | 4% | 99% (active) | 99.4% (active) | 11% | 99% (active) | 99.5% (active) | 1% | 99% (active) | 88.3% (active) | -5% | 98% (active) | 99.2% (active) | 5% | 98% (active) | 99.2% (active)
CC(C)Cn1cnc2c(SCc3cccc(F)c3)nc(N)nc21 | 0% | 27% | -10.4% | -1% | 12% | 8.05% | 2% | 31% | 67.8% | -5% | 54% | -10.2% | 2% | 35% | 73.3% (active) | 0% | 45% | 37%
CC(=O)NC(CCC(=O)O)C(=O)O.[NH-]C1CCCCC1[NH-].[Pt+2] (configuration not stated) | 96% (active) | 99% (active) | 99.5% (active) | 99% (active) | 99% (active) | 99.3% (active) | 98% (active) | 99% (active) | 100% (active) | 88% (active) | 98% (active) | 99.4% (active) | 99% (active) | 98% (active) | 99% (active) | 96% (active) | 99% (active) | 99.2% (active)
O=C(Nc1ccc(Cl)cc1)NS(=O)(=O)c1c(-c2ccccc2)oc2ccccc2c1=O | 14% | 99% (active) | 92.3% (active) | 6% | 98% (active) | 96.3% (active) | 7% | 99% (active) | 95.5% (active) | 15% | 98% (active) | 93.3% (active) | 0% | 97% (active) | 95.3% (active) | 15% | 98% (active) | 95.3% (active)
N#CC1(C#N)C(C#N)(C#N)C12CCCCCC2 | 38% | 97% (active) | 98.9% (active) | 32% | 98% (active) | 99.3% (active) | 39% | 99% (active) | 99.5% (active) | 13% | 95% (active) | 98.7% (active) | 39% | 83% (active) | 99% (active) | 52% | 98% (active) | 99.2% (active)
COC(O)C(=O)c1ccc2c(c1)CC1(C2)Cc2cc3c(cc2C1=O)CCC3 (configuration not stated) | 28% | 99% (active) | 20.2% | 40% | 99% (active) | 23.9% | 33% | 98% (active) | 52.1% | 23% | 99% (active) | 57.4% | 35% | 99% (active) | 31.6% | 41% | 99% (active) | 45.9%
O=C(Oc1c(Cl)c(Cl)c(Cl)c(Cl)c1Cl)c1ccc(Cl)cc1 | 25% | 99% (active) | 99.6% (active) | 19% | 99% (active) | 99.7% (active) | 24% | 99% (active) | 99% (active) | 13% | 99% (active) | 99.7% (active) | 15% | 99% (active) | 99.7% (active) | 30% | 99% (active) | 99.2% (active)
COC1=CC2=CCC3C(CCC4(C)C(C(C)=O)CCC34)C2(C)CC1 (configuration not stated) | -8% | 5% | 42.5% | -7% | 4% | 13% | -1% | 40% | 49% | -2% | 14% | 0.75% | -17% | -5% | 47.6% | -12% | -2% | 51.1%
O=C1C2=C(CCCC2)C(=O)c2ccccc21 | 6% | 76% (active) | 25.4% | 8% | 79% (active) | 13.7% | 11% | 71% (active) | 28% | 3% | 15% | -30.5% | 35% | 79% (active) | 60.4% | 7% | 43% | 68.5%
O=[N+]([O-])c1ccccc1N=Nc1c(O)[nH]c2ccc(S(=O)(=O)O)cc12 | 73% (active) | 96% (active) | 97.7% (active) | 36% | 87% (active) | 97.8% (active) | 68% | 93% (active) | 95.9% (active) | 85% (active) | 94% (active) | 95.6% (active) | 87% (active) | 97% (active) | 97.8% (active) | 90% (active) | 98% (active) | 98.4% (active)
CSc1nc(N)c2cnn(C3OC(CO)C(O)C3O)c2n1 (configuration not stated) | -9% | 8% | 9.55% | -12% | -11% | 2.8% | -25% | -6% | 15.2% | 7% | 28% | 6.8% | 3% | 80% (active) | 12% | -20% | -12% | 22%
Cc1cccc(/C=N\OCCc2ccccc2)n1 | 0% | 85% (active) | -3.05% | -6% | 53% | 80.2% (active) | 1% | 84% (active) | 16.6% | -14% | 21% | -14.1% | 2% | 94% (active) | 47.7% | -2% | 88% (active) | 32.8%
Nc1ccc(C(=O)/C=C/c2ccccc2O)cc1 | -3% | 37% | -21.9% | -5% | 2% | 28.1% | 15% | -1% | -9% | -19% | -14% | 2.4% | -19% | 23% | -15.8% | -6% | -1% | -1.15%
COc1cc2c(cc1O)C(O)CCCC2 (configuration not stated) | -146% | -152% | 6.6% | -45% | -55% | -14.6% | -62% | -32% | 41.8% | -52% | -61% | -4.15% | -64% | -75% | -6.4% | -147% | -108% | 12.3%
COC1/C=C\OC2(C)Oc3c(C)c(O)c4c(c3C2=O)C(=O)C=C(NC(=O)C(C)=C/C=C\C(C)C(O)C(C)C2OC(C)(C)OC(C1C)C2C)C4=O (configuration not stated) | -4% | 93% (active) | 28.9% | 24% | 37% | 33.5% | 1% | 52% | 41.8% | 19% | 74% (active) | 31.9% | -3% | 93% (active) | 14.9% | 1% | 77% (active) | 38.5%
